# Screens deposited in PubChem BioAssay by National Center for Advancing Translational Sciences (NCATS).
# Most compounds without a hit are left out; they make up all but 11% or so of the library.
# G9a block – blocks human histone lysine methyltransferase G9a. Q96KQ7. G9a H3K9 monomethylation, AlphaScreen, 2 h. Potency, µM (series often up to 102 µM), inactives show top-dose activity, negative = inhibition, hits mostly inhibitors. 8.8% of 350,000 active. AID 504332; note: % is set by controls: 0 for no effect and ±100 for the full control effect; nearly all actives have a fitted effect of over 75% in size
#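 Compounds were preincubated with 20 nM G9a for 15 min, after which biotinylated H3K9 peptide (500 nM) and SAM (20 uM) started a 2 h room-temperature reaction. Monomethylated product was quantified by antibody-based AlphaScreen chemiluminescence.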
# JMJD2A Tudor inh – inhibitors of human JMJD2A Tudor domain. Potency, µM (top dose mostly 114 µM), for inactives: top-dose activity change, negative = inhibition, actives largely listed as inhibitors. O75164. AlphaScreen JMJD2A-Tudor / H3K4me3 peptide binding. 4.4% of 390,000 active; note: % is set by controls: 0 for no effect and ±100 for the full control effect; nearly all actives have a fitted effect of over 50% in size
# HP1b chromo inh – inhibitors of HP1-beta chromodomain binding to methylated histone tails. P83916. AlphaScreen HP1-beta / biotin-H3K9me3 peptide binding. Potency, µM (doses to about 114 µM), for the others: top-dose activity change, negative = inhibition, actives largely listed as inhibitors. 0.56% of 390,000 active; note: nearly all actives have a fitted effect of over 70% in size
#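 AlphaScreen: HP1-beta (50 nM) preformed 30 min with biotin-H3(1-18)K9me3 peptide (50 nM) in PBS pH 7.4, 0.01% Tween-20. Compound added for 30 min at RT, then streptavidin donor/nickel chelate acceptor beads (10 ug/mL) for 30 min.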
# L3MBTL1 block – L3MBTL1 (human) inhibition; AlphaScreen L3MBTL1–H3K9me1 peptide binding; Potency, µM (top dose mostly 57.1 µM), without a hit: at the highest dose activity, negative = inhibition, usual class: inhibitors; 0.66% of 230,000 active; AID 485360; note: % is set by controls: 0 for no effect and ±100 for the full control effect; nearly all actives have a fitted effect of over 60% in size
#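 AlphaScreen assay: L3MBTL1 (50 nM final) was preincubated 30 min at room temperature with biotinylated H3(1-15)K9me1 peptide (75 nM final), then 30 min with library compounds; streptavidin donor and nickel chelate acceptor beads (10 ug/mL final) added, 30 min dark.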
# BAZ2B inh – BAZ2B (human) inhibition; Q9UIF8; AlphaScreen BAZ2B-H3K14Ac peptide displacement; Potency, µM (series often up to 114 µM), for inactives: at the highest dose activity change, negative = inhibition, usual class: inhibitors; 4.4% of 360,000 active; note: % is set by controls: 0 for no effect and ±100 for the full control effect; nearly all actives have a fitted effect of over 60% in size
#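 In this displacement format the biotinylated H3(5-23) peptide acetylated at Lys14 serves as ligand at 50 nM, with BAZ2B at 50 nM in PBS pH 7.4 containing 0.01% Tween-20. Donor and acceptor beads are 10 ug/mL final.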
# Active calls of the source: *; ? = inconclusive; nt = no result given; [ ] = another dose, or the depositor's remark. Calls come from the whole dose curve; as a rule, active = well fitted inhibition curve with a large enough effect; inconclusive = small, poorly fitted or top-dose-only effect; inactive = no such curve, though single readings can be large or run the other way. Potency is the fitted concentration of half-maximal effect.
SMILES,G9a block,JMJD2A Tudor inh,HP1b chromo inh,L3MBTL1 block,BAZ2B inh
O=C(CSC1=NC(=O)C(Cc2ccccc2)C(=O)N1)Nc1ncccn1 (stereo not drawn),79µM*,nt,nt,-3%,-6%
O=C(O)C1Cc2[nH]cnc2C(c2cccc([N+](=O)[O-])c2)N1 (stereo not drawn),10%,-12%,40%,-4%,?
Oc1ccc(N2CCN(Cc3cc4c(cc3Br)OCCO4)CC2)cc1,1.8µM*,35µM*,?,nt,40µM*
Cc1cccc(OCCCC(=O)Nc2ccc(S(N)(=O)=O)cc2)c1,-26%,5%,48%,7%,-17%
COc1cc(SC)ccc1C(=O)N1CCN(c2ccccc2F)CC1,-1%,?,-12%,-7%,-20%
COc1cccc(CNS(=O)(=O)c2ccc(-n3cnnn3)c(C)c2)c1,2%,-8%,48%,nt,-1%
COc1cc(OC)cc(C(=O)Nc2nc(CC(=O)NC(C)c3ccccc3)cs2)c1 (stereo not drawn),?,-32%,0%,-10%,50µM*
CC(=O)NS(=O)(=O)c1ccc(NC(=S)NC(=O)c2ccco2)cc1,nt,-18%,57%,9%,5%
Cc1nc(Nc2ccc(Cl)cc2)c2nnn(Cc3ccccc3)c2n1,-4%,18µM*,-6%,-1%,2%
O=C(N/N=C/C=C/c1ccccc1)C(O)c1ccccc1 (stereo not drawn),nt,-14%,20%,nt,nt
CN1C(=O)c2ccccc2Sc2ccc(NC(=O)N3CCN(c4ccccc4F)CC3)cc21,-45%[59 µM],-31%,7%,nt,-19%
CCC1(c2ccc(F)cc2)NC(=O)N(CC(=O)Nc2ccc(C)c(S(=O)(=O)N3CCOCC3)c2)C1=O (stereo not drawn),5%,-24%,0%,2%,-35%
Cc1ccc(Nc2nc(-c3sc(NC(=O)c4cccc(Cl)c4)nc3C)cs2)cc1,25µM*,nt,nt,-9%,?
Cc1nn(C)c2c1c(C(F)(F)F)cc(=O)n2C(C)C(=O)NCc1ccccc1 (stereo not drawn),2%[59 µM],-22%,51%,nt,1%
Cc1cc(C)nc(NC2=NCC(=O)N2c2ccccc2)n1,-41%[12.7 µM],?,4%,-2%,-9%
CC(OC(=O)C1CCN(S(=O)(=O)c2ccc(C(C)(C)C)cc2)CC1)C(=O)N1CCOCC1 (stereo not drawn),18µM*,-9%,7%,7%,5%
O=C(OCCN1CCOCC1)C(c1ccccc1)c1ccccc1,1%,?,0%,-2%,8%
CC(=O)Nc1ccc(NC(=O)CSc2ncnc3sc(C)c(C)c23)cc1,10%,-6%,2%,nt,-11%
COc1cccc(N2CCN(C(=O)c3nc(-c4ccc(Cl)cc4)n4c3CCCCC4)CC2)c1,18µM*,40µM*,?,nt,28µM*
COc1ccc2c(c1)Sc1ccccc1N2,3.5µM*,40µM*,28µM*,?,20µM*
CC(=O)Nc1cccc(S(=O)(=O)Nc2ccc(C)c(C)c2)c1,nt,-16%,nt,nt,nt
CCC(=O)C1=C(c2cccc(OC)c2)N(C(=O)CC)n2c(nnc2C2CCCCC2)S1,9%[59 µM],29%,52%,nt,11%
COCCn1c(=O)c(-c2ccc(OC)cc2)nc2cnc(OC)nc21,0%[12.7 µM],nt,nt,nt,nt
COCC(=O)Oc1c(Sc2ccccc2[N+](=O)[O-])c(C)nn1C(C)(C)C,22µM*,-13%,2%,-21%,?
CC(=O)Nc1nc(C)c(-c2csc(Nc3cccc([N+](=O)[O-])c3)n2)s1,20%[59 µM],-8%,35%,nt,-2%
SMILES,G9a block,JMJD2A Tudor inh,HP1b chromo inh,L3MBTL1 block,BAZ2B inh
CCOc1ccc(OCC(=O)OCC(=O)N2CCN(C(=O)c3ccco3)CC2)cc1,32µM*,-12%,4%,?,-4%
Cc1ccc(-n2ncc(C(=O)Nc3cc(Cl)ccc3Cl)c2C2CCNCC2)cc1,45µM*,?,11%,nt,-10%
C=CCn1c(-c2cccc3ccccc23)n[nH]c1=S,?,19%,18%,nt,-33%
O=C(Nc1ccccc1)c1ccc(-n2nncc2-c2ccccc2)cc1,nt,7%[57.1 µM],6%[57 µM],nt,nt
O=[N+]([O-])c1ccc(S(=O)(=O)c2ccccc2)nc1,40µM*,-19%,24%,nt,13%
CCOC(=O)N1CCN(S(=O)(=O)c2ccc(C(=O)Nc3sc4c(c3C(=O)OC)CCN(C)C4)cc2)CC1,56µM*,-28%,32%,nt,-23%
CC(=NNC(=S)N1CC2CCC(CC2)C1)c1cnccn1,nt,11µM*,?,nt,nt
CC(=O)N(c1ccc2oc(=O)sc2c1)S(=O)(=O)c1ccccc1,25µM*,-2%[11.4 µM],5%,0%,?
CCCCn1c(N)c(N(CC(C)C)C(=O)CSCC(=O)Nc2ccc(C)cc2)c(=O)[nH]c1=O,?,-10%,4%,5%,-3%
CCCCc1ccc(NC(=O)CSc2nnc3[nH]c(=O)cc(C)n23)cc1,-3%[59 µM],-11%,45%,nt,2%
COc1ccccc1NC(=O)CN1CCN(C2c3ccccc3-c3ccccc32)CC1,nt,-30%,-7%,-5%,-37%
COc1cc(NC(=O)CC(C)n2ccnc2)cc(OC)c1 (stereo not drawn),5%,-5%,32%,nt,1%
Cc1cc(NS(=O)(=O)c2ccc(NC(=O)COc3ccc(Br)cc3C)cc2)no1,-11%[59 µM],-17%,11%,nt,-7%
C[C@@H](O)CNC(C)(C)CC(=O)N[C@@H]1CCc2ccccc2N(Cc2ccc(-c3ccccc3-c3nn[nH]n3)cc2)C1=O,18%[59 µM],nt,nt,nt,nt
CCc1cccc2c(C(=O)CSc3nnc(-c4ccncc4)n3C)c[nH]c12,32µM*,-9%,32%,-10%,-33%
O=S(=O)(c1c(F)cccc1F)N1CCN(C(=S)NCc2ccc3c(c2)OCO3)CC1,32µM*,-11%,-6%,7%,-29%
Cc1cccc(Oc2ccc(NC(=O)C3CC=CCC3C(=O)O)cc2)c1 (stereo not drawn),45µM*,?,20%,-9%,?
COc1cc([N+](=O)[O-])cc(/C=N/NC(=O)CC#N)c1O,50µM*,nt,nt,nt,8.9µM*
COc1ccccc1C1CCN(c2ccc(CO)cc2[N+](=O)[O-])CC1,35µM*,56µM*,?,-20%,?
CCN(CC)CCCN1C(=O)c2oc3ccccc3c(=O)c2C1c1cccs1 (stereo not drawn),50µM*,nt,nt,nt,-32%
CC1(C)Oc2ccc3ccc(=O)oc3c2-c2cnoc21,?,?,16%,37%,50µM*
COc1ccc(C(=O)/C=C/c2cn(CC(O)CN3CCCCCC3)c3ccccc23)cc1OC (stereo not drawn),?,?,-18%,nt,28µM*
COc1ccc(NC(=O)c2cc3c(=O)n(Cc4ccco4)ccc3nc2C)cc1,7%[59 µM],-26%,-8%,nt,-14%
CC[n+]1c(/C=C(\C)OC)sc2ccccc21,?,?,41%,-6%,56µM*
CCOc1ccc(OCCCCn2ccnc2)cc1,?,20µM*,?,-9%,50µM*
Cc1nc(N2CCCC2)c2c(C(=O)N3CCN(c4cc(Cl)ccc4C)CC3)c(C)oc2n1,?,-33%,90%,nt,-8%[57.1 µM]
